# Test results taken from PubChem BioAssay AID431 (Sanford-Burnham Center for Chemical Genomics, 2006).
# The campaign covered roughly 63,000 compounds. About 1,100 (1.7%) were called active. The sample holds actives, similar compounds and a random draw of the others, so the mix is not that of the screen. Entries with a potency or affinity are not part of this list. Unmarked numbers belong to inactive results.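 How the source made its calls: active means compounds whose percent cytotoxicity in the single-dose primary screen, scaled between solvent and toxic-drug controls, exceeds 50; inactive means the rest.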
# Test: viability loss of HPDE-C7K cells – cell-based, fluorescence, HTS, primary screen (AID 431);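 further: 0% = DMSO solvent wells and 100% = doxorubicin-treated wells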
# Details: HPDE-C7K KRASV12 cells, Alamar Blue viability, 48 h; at 10 µM; hits give high values
row,SMILES,cytotoxicity
1,CCCCCCc1cc2cc(-c3nnc(-c4ccccc4O)o3)c(=O)oc2cc1O,55.8% (active)
2,CC(C)OC(=O)CSc1nnc(-c2ccc(Cl)cc2Cl)n1N,-9.9%
3,Cc1ccc(-c2nc3ccccc3o2)cc1NC(=O)c1ccc2c(c1)OCO2,-8.2%
4,CCN1C(=O)C2C(c3ccc(O)c(OC)c3)NC(C)(C(=O)OC)C2C1=O (stereo not drawn),9.8%
5,Cc1occc1-c1nnc(SCc2nc3ccccc3c(=O)n2CC#N)n1C,-5.4%
6,Cc1ccc(NC(=O)CSC2=C(C#N)C(c3ccco3)C3=C(CC(C)(C)CC3=O)N2)cc1 (stereo not drawn),54.3% (active)
7,CCn1c(SCC(=O)NCc2cccs2)nnc1-c1ccncc1,-3.4%
8,CC(C)CC(=O)Nc1cccc(-c2cn3ccsc3n2)c1,11.7%
9,COc1ccc(C)cc1NC(=O)c1nnn(Cc2cc(C)ccc2C)c1N,-4%
10,COc1cc(C2C(C(=O)OC(C)C)=C(C)Nc3ncnn32)cc(OC)c1OC (stereo not drawn),3.4%
11,c1ccc2c(c1)oc1c(N3CCN(Cc4ccc5c(c4)OCO5)CC3)ncnc12,10.1%
12,O=C(CSc1nc(Nc2ccccc2)nc(N2CCOCC2)n1)N1CCCC1,5.4%
13,COc1cccc(NS(=O)(=O)c2ccc3[nH]cc(C(=O)NCCN4CCOCC4)c(=O)c3c2)c1,-12.6%
14,Cc1nc(SCC(=O)O)c2oc3ccccc3c2n1,-10.8%
15,Cc1c(NC(=O)Nc2ccc(Cl)c(Cl)c2)c(=O)n(-c2ccccc2)n1C,70.7% (active)
16,COc1cccc(NC(=O)C2CCCN(S(=O)(=O)c3cccc4cccnc34)C2)c1 (stereo not drawn),20.1%
17,Cc1c(Cl)cccc1NC(=O)CSCc1cc(=O)[nH][nH]1,-8.5%
18,O=C(COc1ncnc2ccc(Br)cc12)Nc1ccc(N2CCOCC2)cc1,-7.7%
19,C=CCOc1nc2c(c(=O)n(Cc3ccc(Cl)cc3)c(=O)n2C)n1C,-0.2%
20,CC(C)OC(=O)CSc1nc(N)c(C#N)c(-c2cccs2)c1C#N,5%
21,COc1ccc(N2CCN(c3ncnc4c3cnn4-c3ccc(C)cc3C)CC2)cc1,-12.5%
22,Cc1cc(Cl)ccc1OCc1nc(-c2ccc(O)cc2)n[nH]1,86.2% (active)
23,O=C(c1ccco1)N1CCN(C(=O)c2cccn3c(=O)c4c5c(sc4nc23)CCCC5)CC1,-9.7%
24,C=Cn1c(N2CCOCC2)nc2c1c(=O)[nH]c(=O)n2C,-2.9%

row,SMILES,cytotoxicity
1,Cn1c(NC(=O)c2cccnc2)nc2ccccc21,0.4%
2,Cc1n[nH]c(C)c1S(=O)(=O)N1CCN(c2ccccn2)CC1,7.4%
3,CCc1ccccc1NC(=O)CN(C)C(=O)CN1C(=O)NC2(CCCCCC2)C1=O,2.1%
4,CC(C)CSc1nc2c(c(=O)[nH]c(=O)n2C)n1CC(O)COc1cccc2ccccc12 (stereo not drawn),63.6% (active)
5,OCCN1CCN(c2nc(-c3ccccc3)c3cc(Cl)ccc3n2)CC1,130% (active)
6,O=c1cc(CN2CCN(c3ccc(F)cc3)CC2)nc2sccn12,-7.8%
7,COc1ccc2nc(C)[nH]c(=O)c2c1,0.4%
8,COc1ccc(OC)c2sc(N3CCN(c4ccccc4)CC3)nc12,15.9%
9,O=S(=O)(Nc1ccc(-c2nc3ccccc3o2)cc1)c1ccccc1,52% (active)
10,c1ccc2c(c1)C(=NCC1CCCO1)NC2=NCC1CCCO1 (stereo not drawn),8.3%
11,COc1ccc(S(=O)(=O)n2nc(-c3cc(OC)c(OC)c(OC)c3)cc2N)cc1OC,5.2%
12,CCc1nc2ccccc2c(C(=O)OCC(=O)Nc2ccc(S(=O)(=O)N3CCOCC3)cc2)c1C,43.3%
13,COCCOC(=O)c1[nH]c2c(c1C)C(=O)C(C(=O)OC)C(C)C2 (stereo not drawn),0%
14,Clc1ccc(-c2nnc(-c3ccc(Br)o3)o2)c(Cl)c1,19.1%
15,C=CCOn1c(=O)c(=O)n(OCc2ccccc2)c2ccccc21,-23.8%
16,Cc1cc(-c2cc(-c3ccc(Cl)cc3)nc(N)c2C#N)co1,92% (active)
17,CCn1c(SCC(=O)Nc2ccc(C(=O)OC)cc2)nnc1-c1cccs1,-8.2%
18,Cc1cc(C)nc(NS(=O)(=O)c2ccccc2)n1,16.4%
19,COc1cc(C)c(C(C)C)cc1S(=O)(=O)N1CCN(C)CC1,-21.8%
20,COc1ccccc1Nc1nc(-c2cccs2)cs1,18.3%
21,COCCn1c(=S)[nH]c2cc(C(=O)N3CCN(c4ccccc4OC)CC3)ccc2c1=O,6.7%
22,c1ccc(-c2nc(NCc3ccco3)c3ccccc3n2)nc1,20%
23,COc1cc(C(=O)Nc2cccc(-c3nc4cc(C)ccc4o3)c2C)cc(OC)c1OC,14.3%
24,O=C(O)CCC(=O)Nc1ccc(C(=O)OC2CCCCC2)cc1,-16.9%
